Compound activity (PubChem BioAssay)
KDM5B inh – KDM5B demethylase inhibition | 220,000 tested, 2.6% active | Q9UGL1 | KDM5B demethylase, FDH-coupled NADH fluorescence (FDH is formaldehyde dehydrogenase) | Potency, µM (series often up to 57.7 µM), usual class: inhibitors | AID 1347165; active means well fitted inhibition curve with a large enough effect; further: 0% is about no effect; nearly all actives have a fitted effect of over 70% in size
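Inhibition is measured as reduced NADH fluorescence generation from FDH coupling to formaldehyde release. Truncated KDM5BΔAP at 200 nM final acts on H3K4me3 peptide (12.5 µM in substrate mix) in pH 7.5 HEPES buffer with Tween-20, 30 min, room temperature.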
* hit, by the source's call. Many of the other results were omitted from the sample, so hits are more common in it than they were. Potency means the concentration at half of the fitted maximal effect.

For COc1nccnc1NC1CCN(C(=O)c2cccs2)CC1 the results were KDM5B inh 25µM*.
CC(=O)c1c(C)[nH]c(-c2csc(CC(=O)Nc3cccc(C)c3)n2)c1C was read as KDM5B inh inactive.
For COc1ccccc1C(=O)Nc1ccc2oc(-c3ccc(Cl)cc3)nc2c1 the results were KDM5B inh inactive.
O=C1Nc2ccccc2CC12CCCCN2Cc1ccc(OC(F)(F)F)cc1 (stereo not drawn) was read as KDM5B inh inactive.
CC1CCN(C(=O)C2(c3ccc(NC(=O)C4CC4)cc3)CCCCC2)CC1 was read as KDM5B inh inactive.
Cc1ccc2c(Cn3nnc(-c4ccccc4C)n3)cc(=O)oc2c1 was read as KDM5B inh inactive.
COc1ccc(C[C@H](NC(=O)C2=C[C@@H](NS(=O)(=O)c3cccs3)[C@@H](O)[C@H](O)C2)C(N)=O)cc1 was read as KDM5B inh inactive.
CCOC(=O)c1c(C)oc(NC(=O)c2cc(-c3ccc(OC)cc3)on2)c1C#N was read as KDM5B inh inactive.
Screening CCCN(Cc1cc2cc(C)ccc2[nH]c1=O)S(C)(=O)=O returned KDM5B inh inactive.
For Cc1ccc2[nH]c(=O)c(CCC(=O)NC3CCN(Cc4ccccc4)CC3)cc2c1 the results were KDM5B inh 25µM*.
`COc1ccc(NC(=O)NCc2nc(-c3ccc(OC)cc3)oc2C)cc1` gave KDM5B inh inactive.
For CCNC(=O)O[C@@H]1CO[C@H]2[C@@H]1OC[C@@H]2Nc1nccc(-c2cccs2)n1 the results were KDM5B inh 28µM*.
For CC(C)n1cc(-c2cc(C(=O)N(C)Cc3cccnc3)c3cc(F)ccc3n2)cn1 the results were KDM5B inh 25µM*.
For O=C(CCc1c[nH]c2ccccc12)Nc1ccc(F)c(F)c1 the results were KDM5B inh inactive.
N#Cc1c(SCC(N)=O)nc2c(c1-c1cccs1)CCCC2 was read as KDM5B inh inactive.
For COCc1ccccc1CNC(=O)NC(c1ccccc1)c1ccccc1 the results were KDM5B inh inactive.
Cc1ccc(-c2nn(CC(=O)N3CCCC3)c(=O)c3ccccc23)cc1 was read as KDM5B inh inactive.
O=C(NCc1cccs1)c1cc(-c2cccnc2)nc2ccc(Br)cc12 was read as KDM5B inh inactive.
Screening O=C1CC2(CCN(CC3CCCCC3)CC2)Oc2cc(Cl)ccc21 returned KDM5B inh inactive.
Screening O=C(c1ccc(Br)cc1)N(Cc1cccc2[nH]ccc12)C1CC1 returned KDM5B inh inactive.
Screening Fc1ccc(OCc2nc(C3CCNC3)no2)cc1 (stereo not drawn) returned KDM5B inh inactive.
For CC(c1cccc(-c2cccc(C(=O)N(C)C)n2)c1)N1CCCC1 (stereo not drawn) the results were KDM5B inh inactive.
COc1cccc(-c2ncc3c(n2)OCCN(Cc2ccc(F)cc2F)C3=O)c1 was read as KDM5B inh 35µM*.
`CCc1ccccc1S(=O)(=O)N1CCN(C2(CC)CCN(C(=O)NC)C2)CC1` (stereo not drawn) gave KDM5B inh inactive.
For O=C(C1CCOCC1)N1CCC(Oc2cnc3c(ccn3-c3cncnc3)c2)CC1 the results were KDM5B inh inactive.
Screening Cc1cccc(C(=O)NC(Nc2cccc(Cl)c2)C(Cl)(Cl)Cl)c1 (stereo not drawn) returned KDM5B inh inactive.
Screening COc1ccccc1NC(=O)CSc1ncnc2ccccc12 returned KDM5B inh inactive.
Screening O=C(NCCc1cnc[nH]1)c1ccc2nc(-c3ccc(F)cc3)cn2c1 returned KDM5B inh 32µM*.
COc1cc(CNC(=O)c2cc(C3CC3)nc3onc(C)c23)cc(OC)c1OC was read as KDM5B inh inactive.
For Cc1nn(C)cc1CN(C)CC1(O)CCCN(Cc2cccc(F)c2F)C1=O (stereo not drawn) the results were KDM5B inh inactive.
Screening Cc1cccc(-c2nnc(SCC(=O)NC(=O)NC3CCCC3)n2Cc2ccco2)c1 returned KDM5B inh inactive.
`COCCNC(=O)C(C)(C)Oc1nn(Cc2cccc(Cl)c2)c2ccccc12` gave KDM5B inh inactive.
`COc1ccc(OCC(=O)N2CCC[C@H]2c2nc(-c3ccccc3)no2)cc1` gave KDM5B inh inactive.
`COc1ccc(C(=O)N2CCC(c3n[nH]c(=O)n3Cc3ccc(F)cc3)CC2)c(OC)n1` gave KDM5B inh inactive.
O=C(COc1ncnc2c(Cl)cc(Cl)cc12)Nc1ccc(Cl)cc1 was read as KDM5B inh inactive.
Screening Cc1ccccc1-c1cc(C(=O)NCc2cccnc2)c2c(c1)N(C)CCO2 returned KDM5B inh 35µM*.
Screening Cc1cccc(-n2c(SCC(=O)N3CCCCC3)nc3ccccc3c2=O)n1 returned KDM5B inh inactive.
CCC1Oc2ccc(NC(=O)c3ccccc3OC(C)=O)cc2CN(Cc2ccccc2F)C1=O (stereo not drawn) was read as KDM5B inh 25µM*.
CN(C)C(=O)C1CCCN(c2nc3ncccc3o2)C1 (stereo not drawn) was read as KDM5B inh 25µM*.
Cn1nc(C(=O)N2CC[C@@](C)(O)[C@@H](O)C2)cc1-c1cccs1 was read as KDM5B inh inactive.
`Cc1ccccc1-n1nc(C)c(CCC(=O)NC(C)C)c1Oc1ccccc1` gave KDM5B inh inactive.
